Inhibition data for 36 molecules are collected here from ChEMBL document CHEMBL3433997, “St. Jude Leishmania screening dataset” (2016).

Type in all cases: functional
Assay [1] has as its target Solute carrier family 2, facilitated glucose transporter member 1 (Homo sapiens) (UniProt P11166). The experiment in a line: ST_JUDE_LEISH: Cytotoxicity at 2uM final concentration against transgenic Leishmania Mexicana promastigotes LmGLUT1 that are glucose transport deficient and complemented with the human glucose transporter GLUT1. Activity is measured by DNA content using SYBR green in vitro.

The target in assay [2] is Hexose transporter 1 (Plasmodium falciparum) (UniProt O97467). The experiment in a line: ST_JUDE_LEISH: Cytotoxicity at 2uM final concentration against transgenic Leishmania Mexicana promastigotes LmPfHT that are glucose transport deficient and complemented with the Plasmodium falciparum hexose transporter. Activity is measured by DNA content using SYBR green in vitro.

The target in assay [3] is Glucose transporter (Leishmania mexicana) (UniProt O61059). The experiment in a line: ST_JUDE_LEISH: Cytotoxicity at 2uM final concentration against transgenic Leishmania Mexicana promastigotes LmGT2 that are glucose transport deficient and complemented with the L. Mexicana glucose transporter 2. Activity is measured by DNA content using SYBR green in vitro.

Solute carrier family 2, facilitated glucose transporter member 1 (Homo sapiens), sequence (P11166 whole entry): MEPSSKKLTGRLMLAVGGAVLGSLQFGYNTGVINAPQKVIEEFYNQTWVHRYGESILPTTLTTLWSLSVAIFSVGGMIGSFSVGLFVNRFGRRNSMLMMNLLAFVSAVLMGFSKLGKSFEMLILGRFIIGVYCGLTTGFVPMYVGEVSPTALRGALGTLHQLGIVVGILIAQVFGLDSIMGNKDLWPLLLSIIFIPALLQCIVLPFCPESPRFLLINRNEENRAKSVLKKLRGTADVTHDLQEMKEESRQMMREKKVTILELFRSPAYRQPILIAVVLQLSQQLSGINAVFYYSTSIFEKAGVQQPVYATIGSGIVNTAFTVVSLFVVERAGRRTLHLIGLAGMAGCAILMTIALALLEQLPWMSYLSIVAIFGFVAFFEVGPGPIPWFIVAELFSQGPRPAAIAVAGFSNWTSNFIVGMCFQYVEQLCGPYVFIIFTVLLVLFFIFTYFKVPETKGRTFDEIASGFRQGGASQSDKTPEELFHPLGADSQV

Broadly, the inhibition is the change of the read-out against control, counted positive when it falls. `COc1ccc(NC(=O)[C@H](CC(C)C)Nc2cc(C)nc(NCc3ccccc3C)n2)cc1`: the inhibition stood at 1.76% in assay [1], 2.18% in assay [2] and 0.33% in assay [3].
On the same counts, the results for `Nc1nc2c(ncn2COC2COP(=O)(O)OC2)c(=O)[nH]1` (stereo not drawn) are 12.2%, 12% and 12.3%.
On the same counts, the results for `COc1ccc(Nc2nc(C)cc(NCc3ccc(-c4c(C)noc4C)cc3)n2)cc1` are 17.4%, 13.9% and 2.01%.
For `O=c1cc(NCCCNCc2ccccc2-c2ccccc2)[nH]c2ccccc12` the same measures were 2.76%, 3.22% and 1.59%.
As for `COc1ccccc1C1CN(Cc2coc3ccccc3c2=O)Cc2ccccc2O1` (stereo not drawn), the inhibition turned out to be 0.38% in assay [1], 0.56% in assay [2] and 0.45% in assay [3].
Turning to `COc1cc2nc(N3CCC(c4ccccc4)CC3)nc(NCc3ccc(=O)[nH]c3)c2cc1OC`, the inhibition was found to be 1.44% in assay [1], 1.5% in assay [2] and 1.6% in assay [3].
Turning to `COc1ccc2nccc([C@@H](O)CN3CCC(NCc4ccc5c(c4)N(C)C(=O)CO5)CC3)c2c1`, the inhibition in assay [1] is 0.27%; in assay [2] it was 0.25%; in assay [3], 0.03%.
For `COc1cccc(C(=O)N2CCN(Cc3cccc(NC(=O)c4cccs4)c3)CC2)c1` the same measures were 2.14%, 2.18% and 5.14%.
For `COc1ccc2nccc([C@@H](O)CN3CCC(NC(=O)Cc4ccc(Br)c5ccccc45)CC3)c2c1`, the values for the inhibition in assay [1], in assay [2] and in assay [3] were 3.72%, 3.24% and 1.16%, respectively.
Take `NC(=O)C1CCN(Cc2cccc(-c3ccc(-c4nc5cc(C(F)(F)F)ccc5[nH]4)cc3)c2)CC1`: the results for the inhibition in assay [1], in assay [2] and in assay [3] were -1.36%, -1.5% and -2.94%, respectively.
In the case of `CC(=O)Nc1ccc(CN2CCc3ccc(NS(=O)(=O)c4ccc(-c5cccc(C(F)(F)F)c5)cc4)cc3CC2)s1`, the inhibition in assay [1] was 2.54%; in assay [2] it was 2.18%; in assay [3], 3.46%.
Consider `CC(=O)c1sc(NC(=O)Nc2ccc(C)cc2C)nc1C`, for which the inhibition in assay [1] worked out at 14%; in assay [2] it was 8.74%; in assay [3], 3.63%.
For `CCCCc1ccc(Cc2cnc3nc(N)nc(N)c3c2C)cc1` the same measures were 11.6%, 23% and 15.6%.
On to `CCc1ccc(OCc2ccccc2C(=O)Nc2ccc3nc(C)cc(N)c3c2)cc1`, for which the inhibition in assay [1] was determined as 2.1%; in assay [2] it was 2.87%; in assay [3], 1.97%.
On the same counts, the results for `CC1CN(Cc2cccc(-c3ccc(-c4nc5ccccc5[nH]4)cc3)c2)CC(C)O1` (stereo not drawn) are 3.06%, 4.42% and 2.3%.
On the same counts, the results for `c1ccc(CCNCc2ccc(-c3ccc(CNC4CCN(Cc5ccccc5)CC4)cc3)nc2)cc1` are 5.76%, 11.9% and 4.15%.
For `FC(F)(F)c1ccc2[nH]c(-c3ccc(-c4cccc(CNCc5cnn(-c6ccccc6)n5)c4)cc3)nc2c1` the same measures were 2.04%, 1.86% and -0.02%.
As to `Clc1ccc(-c2csc3ncnc(Cl)c23)cc1`, the inhibition in assay [1] worked out at 4.6%; in assay [2], 0.54%; in assay [3], 4.02%.
On the same counts, the results for `CC(Oc1c(C2CCN(CCCCNC(=O)c3ccc(-c4ccc(Cl)cc4)cc3)CC2)ccc2c1CCCC2)C(N)=O` (stereo not drawn) are -0.63%, -0.36% and -0.27%.
For `COc1ccccc1-c1cc(C(=O)N2CCN(S(=O)(=O)c3ccc(C)cc3)CC2)[nH]n1` the same measures were 6.02%, 3.73% and -0.58%.
As for `CCOc1ccccc1C1C(C(=O)C(C)(C)C)N2c3ccc(Br)cc3C=CC2C12C(=O)c1ccccc1C2=O` (stereo not drawn), the inhibition came out at 72.3% in assay [1], 76.5% in assay [2] and 57.1% in assay [3].
For the molecule `CC1CC(NCCCNc2cc(=O)c3ccccc3[nH]2)c2c(Cl)c(Cl)cc(Cl)c21` (stereo not drawn), the inhibition in assay [1] was determined as 5.21%; in assay [2], 3.08%; in assay [3] it was 1.22%.
On the same counts, the results for `O=C(Nc1ccc2c(c1)CCN(C1CCC1)CC2)c1ccc(-c2cn3ccccc3n2)cc1` are 3.01%, 1.01% and 3.48%.
Take `C=CCOc1ccc(CNC2CCN(Cc3ccccc3)CC2)cc1Br`: the inhibition in assay [1] worked out at 2.99%; in assay [2], 4.16%; in assay [3], 0.3%.
On the same counts, the results for `CCn1ccc2c3c(N)nc(N)nc3ccc21` are 1.21%, 2.13% and -1.34%.
Take `O=C(Nc1ccc2c(c1)CCC2)c1cccc(CN2CCCN(Cc3cccc(O)c3)CC2)c1`: the inhibition in assay [1] was 1.77%; in assay [2], -2.6%; in assay [3], -0.46%.
Turning to `CC(C)C(=O)NC(c1cccs1)c1cc(Cl)c2cccnc2c1O` (stereo not drawn), the inhibition in assay [1] was 1.65%; in assay [2], 1.13%; in assay [3], -0.45%.
For `Cc1ccc(NC(=O)c2ccc(Cl)c(Cl)c2)cc1-c1ccc(C(=O)Nc2ccncc2)cc1` the same measures were -0.14%, 0.86% and -1.3%.
In the case of `CCOC(=O)C1=C(C)NC(Cn2ccnc2)=C(C(=O)OCC)C1c1ccc(C(C)(C)C)cc1` (stereo not drawn), the inhibition in assay [1] was determined as 2.7%; in assay [2], 2.73%; in assay [3] it was 2.07%.
Turning to `COCC(C)n1c(C)cc(C(=O)CSc2nnc(Nc3ccccc3)s2)c1C` (stereo not drawn), the figures for the inhibition in assay [1], in assay [2] and in assay [3] were 1.18%, 1.49% and -0.94%, respectively.
On the same counts, the results for `Cc1cccc2nc(-c3ccc(-c4ccc(NC(=O)Nc5ccc(F)c(F)c5F)cc4)s3)[nH]c12` are 1.26%, 0.06% and 0.31%.
For `Cc1cc(OCCCN2CCCCC2)ccc1NC(=O)COc1ccc(Cl)cc1C(=O)c1cc(Cl)cc(C#N)c1`, the inhibition in assay [1] was found to be 60.8%; in assay [2], 19.1%; in assay [3] it was 5.79%.
On the same counts, the results for `Cc1cc(OCC2CCCN(c3ncc(C(=O)NC4CC4)cc3Cl)C2)ccc1F` (stereo not drawn) are 0.51%, 1.78% and 0.81%.
On the same counts, the results for `CCCC1(NC[C@@H](O)[C@H](Cc2ccccc2)NC(=O)c2cc(NCC)cc(N3CCCCS3(=O)=O)c2)CCC1` are 4.81%, 2.33% and 2.83%.
As for `CCCCOc1ccc(/C=C/c2ccc(-c3c(C)[nH]c(C)c(Cl)c3=O)s2)cc1`, the inhibition is -1.17% in assay [1], 2.35% in assay [2] and -1.25% in assay [3].
`CC(C)(C)c1ccc(CNC(=O)c2ccc(CNC3CCC(N)CC3)s2)cc1` (stereo not drawn): the inhibition in assay [1] was -0.19%; in assay [2], 0.91%; in assay [3] it was 0.31%.
